Experimental data: PubChem BioAssay (Tox21)
Unmarked numbers belong to inactive results. Inconclusive results are not listed. Entries that show only a call come without a potency. Calls of active or inactive are those of the source. Unless noted, the call rests on the fitted dose curve; in most records, active means well fitted curve in the direction sought with a large enough effect in the repeat runs; inconclusive means weak or mixed curves; inactive means no such curve, though single readings can be large; an effect the other way counts as inactive or inconclusive.

Key:
[1] = qHTS assay to identify small molecule antagonists of the estrogen receptor alpha (ER-alpha) signaling pathway using the BG1 cell line in the presence of 0.1 nM 17-beta-estradiol - cell viability counter screen (AID 1259241); further: nearly all actives have a fitted effect of over 40% in size
Outline: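 Measures cytotoxicity alongside the ER-alpha antagonist readout: VM7Luc4E2 cells, charcoal-stripped serum, 0.1 nM 17beta-estradiol final, 22 hr compound incubation at 37C, CellTiter-Fluor fluorescence.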

[2] = qHTS assay to identify small molecule antagonists of the androgen receptor (AR) signaling pathway using the MDA cell line in the presence of 0.5 nM R1881 - cell viability counter screen (AID 1259242); further: nearly all actives have a fitted effect of over 45% in size
Outline: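 Human breast carcinoma MDA-kb2 cells, cultured without CO2, receive compounds alongside 0.5 nM (final) R1881 agonist. After 16 hr at 37C, viability is taken as live-cell protease signal.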

[3] = molecular target: Estrogen receptor (Homo sapiens) (UniProt P03372); experiment: qHTS assay to identify small molecule antagonists of the estrogen receptor alpha (ER-alpha) signaling pathway using the BG1 cell line in the presence of 0.1 nM 17-beta-estradiol (AID 1259244); further: nearly all actives have a fitted effect of over 50% in size
Sequence of Estrogen receptor (Homo sapiens) (P03372 whole entry, looked up): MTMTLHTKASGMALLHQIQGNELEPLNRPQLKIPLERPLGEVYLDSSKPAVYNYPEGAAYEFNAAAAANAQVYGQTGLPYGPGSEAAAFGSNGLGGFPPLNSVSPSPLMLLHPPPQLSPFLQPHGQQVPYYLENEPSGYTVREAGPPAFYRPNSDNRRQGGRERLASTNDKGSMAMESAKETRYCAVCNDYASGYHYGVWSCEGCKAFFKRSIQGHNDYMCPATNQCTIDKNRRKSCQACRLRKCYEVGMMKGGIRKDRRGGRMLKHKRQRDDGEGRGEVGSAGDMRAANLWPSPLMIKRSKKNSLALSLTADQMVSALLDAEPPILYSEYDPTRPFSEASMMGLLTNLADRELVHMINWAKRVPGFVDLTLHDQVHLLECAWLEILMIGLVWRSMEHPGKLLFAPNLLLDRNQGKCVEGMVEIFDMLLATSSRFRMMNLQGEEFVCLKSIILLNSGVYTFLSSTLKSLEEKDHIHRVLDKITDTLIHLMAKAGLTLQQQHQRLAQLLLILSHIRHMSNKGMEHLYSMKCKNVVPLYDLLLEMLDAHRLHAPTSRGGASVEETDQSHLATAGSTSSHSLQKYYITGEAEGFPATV
Outline: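 Seeding of stripped-serum-adapted VM7Luc4E2 cells, 24 h attachment, compound transfer, then 0.1 nM final 17beta-estradiol; after 22 h incubation, ONE-Glo reagent and luminescence reading.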

[4] = qHTS assay to identify small molecule phospholipidosis (PLD) inducers (AID 1259344; active means well fitted curve in the direction sought with a large enough effect; an effect the other way counts as inactive or inconclusive)
Outline: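 Cells (HepG2, 900 per well) attach for 4 h, receive LipidTOX Red and compound together, incubate 24 h at 37 C, are fixed 30 min with paraformaldehyde/Hoechst, then imaged at one site per well.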

[5] = qHTS assay to identify small molecule HDAC inhibitors (AID 1259364);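 further: wild-type HCT-116 cells with endogenous class I/II HDAC activity; top concentration of the series differs between compounds; nearly all actives have a fitted effect of over 45% in size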
Outline: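 After a 2 hr compound incubation (37C, 5% CO2), HCT-116 cells seeded at 1,500/well the day before received HDAC-Glo reagent; signal read as luminescence after 30 min at room temperature.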

[6] = qHTS assay to identify small molecule HDAC inhibitors - cell viability counter screen (AID 1259365); further: series mostly up to about 92 µM; nearly all actives have a fitted effect of over 50% in size
Outline: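 Following a 2hr exposure of overnight-plated wild-type HCT-116 cells to DMSO-delivered compounds, CellTiter-Glo was added and luminescence recorded after 30min at room temperature.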

[7] = qHTS assay to identify small molecule agonists of the sonic hedgehog signaling (Shh) pathway - cell viability counter screen (AID 1259366); further: nearly all actives have a fitted effect of over 50% in size; further: potency means the concentration at half of the fitted maximal effect
Outline: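 After a 4hr attachment at 37C, NIH/3T3 cells bearing an integrated Gli1-driven luciferase reporter were dosed with compounds. Treatment lasted 24hr, with the final hour including CellTiter-Fluor for a fluorescence viability measurement.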

[8] = qHTS assay to identify small molecule antagonists of the sonic hedgehog signaling (Shh) pathway - cell viability counter screen (AID 1259367); further: nearly all actives have a fitted effect of over 55% in size
Outline: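 Cytotoxicity was assessed in parallel with Shh reporter activity by measuring live-cell protease fluorescence (CellTiter-Fluor) in NIH/3T3 cells stably carrying Gli1-Luc, treated with compound under conditioned medium stimulation for 23 hr plus 1 hr reagent incubation.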

[9] = qHTS assay to identify small molecule agonists of the sonic hedgehog signaling (Shh) pathway (AID 1259368; calls by dose curve;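 further: NIH/3T3-derived 3T3Gli1-Luc cells carrying a stable Gli1-driven firefly luciferase reporter; series mostly up to about 92 µM; nearly all actives have a fitted effect of over 15% in size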)
Outline: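 Stable NIH/3T3 Gli1-Luc reporter clone; 24 hr cpd exposure after a 4 hr settling period; luminescence endpoint.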

[10] = qHTS assay to identify small molecule antagonists of the sonic hedgehog signaling (Shh) pathway (AID 1259369; calls by dose curve; further: nearly all actives have a fitted effect of over 45% in size)
Outline: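 Gli1 transcriptional reporter (firefly Luc) in NIH/3T3 background, conditioned-medium activated. 24hr exposure, luminescence endpoint.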

[11] = molecular target: Estrogen receptor beta (Homo sapiens) (UniProt Q92731); experiment: qHTS assay to identify small molecule agonists of the estrogen receptor beta (ER-beta) signaling pathway (AID 1259377; active means well fitted activation curve with a large enough effect in the signal ratio in the repeat runs, not every such curve was filed as active; the % refers to the signal ratio)
Sequence of Estrogen receptor beta (Homo sapiens) (Q92731 whole entry, looked up): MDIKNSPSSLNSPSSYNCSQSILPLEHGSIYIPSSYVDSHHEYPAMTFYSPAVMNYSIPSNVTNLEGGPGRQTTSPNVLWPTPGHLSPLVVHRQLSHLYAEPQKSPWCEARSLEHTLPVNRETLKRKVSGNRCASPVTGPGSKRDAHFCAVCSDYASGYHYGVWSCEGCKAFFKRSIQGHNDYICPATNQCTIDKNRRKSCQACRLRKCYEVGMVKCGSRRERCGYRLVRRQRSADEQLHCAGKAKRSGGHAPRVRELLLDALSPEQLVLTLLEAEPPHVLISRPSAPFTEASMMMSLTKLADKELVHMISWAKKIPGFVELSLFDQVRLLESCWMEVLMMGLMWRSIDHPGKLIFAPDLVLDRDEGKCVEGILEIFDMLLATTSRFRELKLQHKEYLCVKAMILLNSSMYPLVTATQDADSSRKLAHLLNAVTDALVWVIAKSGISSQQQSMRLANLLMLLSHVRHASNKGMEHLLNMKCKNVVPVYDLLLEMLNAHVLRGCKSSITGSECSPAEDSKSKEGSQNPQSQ
Outline: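 In HEK293T cells bearing a UAS-beta-lactamase reporter under ER-beta control, DMSO-delivered compounds were incubated for 16 hr at 37C. Activity was detected as fluorescence 2 hours after LiveBLAzer B/G FRET substrate addition.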

[12] = molecular target: Estrogen receptor beta (Homo sapiens) (UniProt Q92731); experiment: qHTS assay to identify small molecule antagonists of the estrogen receptor beta (ER-beta) signaling pathway (AID 1259378; active means well fitted inhibition curve with a large enough effect in the signal ratio in the repeat runs, not every such curve was filed as active; the % refers to the signal ratio)
Outline: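 ER-beta-UAS-bla HEK293T (GripTite) cells in 2% charcoal-stripped FBS medium were preincubated 6 hr at 37C, dosed with compound, then stimulated with 1 nM E2 (final) for 16 hr; beta-lactamase reporter read by B/G FRET fluorescence after 2 hr substrate loading.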

[13] = qHTS assay to identify small molecule agonists of the androgen receptor (AR) signaling pathway in the presence of an antagonist - cell viability counter screen (AID 1259379);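 further: MDA-kb2 human breast cancer cells carrying an MMTV luciferase reporter; series mostly up to about 92 µM; nearly all actives have a fitted effect of over 25% in size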
Outline: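 Counter screen for cell viability run in parallel with the AR agonist-mode luciferase assay. MDA-kb2 cells were co-treated with nilutamide (3.0uM final) and compounds, then incubated 16 hr at 37C, and CellTiter-Fluor fluorescence was measured.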

[14] = qHTS assay to identify small molecule agonists of the estrogen receptor beta (ER-beta) signaling pathway - cell viability counter screen (AID 1259380); further: nearly all actives have a fitted effect of over 30% in size
Outline: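 In this qHTS counter screen, HEK293T cells carrying an ER-beta/UAS beta-lactamase reporter, grown in 2% charcoal-stripped FBS, received compound for 16 hr; ATP-based CellTiter-Glo luminescence was then read after 30 min at room temperature.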

[15] = molecular target: Estrogen receptor (Homo sapiens) (UniProt P03372); experiment: qHTS assay to identify small molecule agonists of the estrogen receptor alpha (ER-alpha) signaling pathway in the presence of an antagonist (AID 1259383; calls by dose curve; further: top concentration of the series differs between compounds; nearly all actives have a fitted effect of over 15% in size)
Outline: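 ER-alpha agonism measured under antagonist challenge: 10.0nM ICI-182,780 (final) plus compound, 15 concentrations, 22hr, VM7Luc4E2 ERE-luciferase cells. Read by luminescence.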

[16] = qHTS assay to identify small molecule agonists or antagonists of the thyroid stimulating hormone receptor (TSHR) signaling pathway - wild type cell line counter screen (AID 1259384; calls by dose curve)
Outline: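 Wild-type HEK293 cells were plated 18 h at 37 C/5% CO2, pin-dosed with compound plus Ro20-1724 medium, held 30 min at room temperature, then given cAMP-d2 and anti-cAMP-cryptate; fluorescence was read after 1 h. Fifteen concentrations, triplicate.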

[17] = molecular target: Thyrotropin receptor (Homo sapiens) (UniProt P16473); experiment: qHTS assay to identify small molecule antagonists of the thyroid stimulating hormone receptor (TSHR) signaling pathway (AID 1259385; calls by dose curve; further: nearly all actives have a fitted effect of over 20% in size)
Sequence of Thyrotropin receptor (Homo sapiens) (P16473 whole entry, looked up): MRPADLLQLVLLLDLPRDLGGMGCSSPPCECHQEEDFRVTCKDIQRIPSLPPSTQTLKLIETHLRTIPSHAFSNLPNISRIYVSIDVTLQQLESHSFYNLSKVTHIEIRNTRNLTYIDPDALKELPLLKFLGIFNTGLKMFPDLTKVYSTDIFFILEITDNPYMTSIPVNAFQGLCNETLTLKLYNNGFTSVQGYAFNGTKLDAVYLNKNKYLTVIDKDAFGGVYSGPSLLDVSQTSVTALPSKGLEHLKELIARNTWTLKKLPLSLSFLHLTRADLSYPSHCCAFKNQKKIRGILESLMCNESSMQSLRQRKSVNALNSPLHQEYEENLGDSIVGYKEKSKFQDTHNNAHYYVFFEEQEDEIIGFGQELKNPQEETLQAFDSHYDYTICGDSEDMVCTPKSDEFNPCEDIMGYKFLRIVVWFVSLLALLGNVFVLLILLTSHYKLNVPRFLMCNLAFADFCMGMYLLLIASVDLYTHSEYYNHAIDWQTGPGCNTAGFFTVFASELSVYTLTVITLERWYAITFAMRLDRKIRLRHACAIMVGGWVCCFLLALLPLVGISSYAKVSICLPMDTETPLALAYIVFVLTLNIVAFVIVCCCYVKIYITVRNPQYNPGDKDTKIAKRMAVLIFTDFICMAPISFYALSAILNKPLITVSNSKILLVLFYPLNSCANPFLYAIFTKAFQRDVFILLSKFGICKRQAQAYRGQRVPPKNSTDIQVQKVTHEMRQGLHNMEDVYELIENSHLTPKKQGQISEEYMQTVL
Outline: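 TSHR-HEK293 cells were plated and held 18 h at 37C/5% CO2, then given compound plus Ro20-1724 and stimulated with TSH at 1.5 ng/mL final. After 30 min at room temperature, cAMP was detected with cAMP-d2/anti-cAMP-cryptate (1 h) by fluorescence.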

[18] = molecular target: Androgen receptor (Homo sapiens) (UniProt P10275); experiment: qHTS assay to identify small molecule antagonists of the androgen receptor (AR) signaling pathway using the MDA cell line in the presence of 0.5 nM R1881 (AID 1259243); further: nearly all actives have a fitted effect of over 50% in size
Sequence of Androgen receptor (Homo sapiens) (P10275 whole entry, looked up): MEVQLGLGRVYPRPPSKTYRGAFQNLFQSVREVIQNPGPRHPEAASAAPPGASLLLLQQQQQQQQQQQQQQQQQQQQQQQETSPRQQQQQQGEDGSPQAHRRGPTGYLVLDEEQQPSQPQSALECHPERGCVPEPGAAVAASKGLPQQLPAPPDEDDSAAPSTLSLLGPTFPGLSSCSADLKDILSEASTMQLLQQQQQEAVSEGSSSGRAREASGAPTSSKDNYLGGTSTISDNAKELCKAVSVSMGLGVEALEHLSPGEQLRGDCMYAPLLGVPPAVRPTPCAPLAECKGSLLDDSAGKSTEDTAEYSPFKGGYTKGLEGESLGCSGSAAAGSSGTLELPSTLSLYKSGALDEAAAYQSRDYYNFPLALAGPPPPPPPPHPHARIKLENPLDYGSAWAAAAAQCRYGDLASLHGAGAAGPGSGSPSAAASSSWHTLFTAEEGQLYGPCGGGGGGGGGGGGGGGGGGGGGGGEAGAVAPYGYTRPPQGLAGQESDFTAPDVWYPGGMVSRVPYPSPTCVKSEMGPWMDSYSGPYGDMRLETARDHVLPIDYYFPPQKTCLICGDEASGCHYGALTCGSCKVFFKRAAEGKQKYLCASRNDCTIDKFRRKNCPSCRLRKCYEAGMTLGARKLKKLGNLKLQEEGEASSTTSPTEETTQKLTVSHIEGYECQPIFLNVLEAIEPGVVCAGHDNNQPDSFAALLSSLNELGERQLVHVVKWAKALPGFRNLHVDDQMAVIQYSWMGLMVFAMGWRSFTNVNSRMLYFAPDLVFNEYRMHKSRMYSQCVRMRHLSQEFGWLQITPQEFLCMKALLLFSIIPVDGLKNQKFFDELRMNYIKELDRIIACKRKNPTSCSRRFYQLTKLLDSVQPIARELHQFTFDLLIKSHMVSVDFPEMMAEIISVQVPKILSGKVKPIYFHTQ
Outline: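 Cells: MDA-kb2 (MMTV-luc). Stimulus: 0.5 nM R1881. Time: 16 hr, 37C, no CO2. Detection: ONE-Glo luminescence after 30 min at RT.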

[19] = molecular target: Androgen receptor (Homo sapiens) (UniProt P10275); experiment: qHTS assay to identify small molecule agonists of the androgen receptor (AR) signaling pathway in the presence of an antagonist (AID 1259381; calls by dose curve; further: nearly all actives have a fitted effect of over 15% in size)
Outline: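 AR antagonist background: nilutamide 3.0uM final. Cell line: MDA-kb2, MMTV-driven luciferase, responsive to both AR and GR. Exposure 16hr, 37C, no CO2; ONE-Glo luminescence.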

[20] = qHTS assay to identify small molecule antagonists of the estrogen receptor beta (ER-beta) signaling pathway - cell viability counter screen (AID 1259382); further: series mostly up to about 92 µM; nearly all actives have a fitted effect of over 55% in size
Outline: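 HEK293T ER-beta-UAS-bla, 2% charcoal-stripped FBS; compounds + 1nM E2 16 hr 37C; CellTiter-Glo luminescence, 30 min RT.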

Structure (SMILES)	outcome [1]	outcome [2]	outcome [3]	outcome [4]	Potency [5]	outcome [6]	Potency [7]	Potency [8]	outcome [9]	Potency [10]	Potency [11]	Potency [12]	Potency [13]	Potency [14]	outcome [15]	outcome [16]	outcome [17]	Potency [18]	Potency [19]	outcome [20]
N[C@H](C(=O)O)[C@@H](O)c1ccc(O)c(O)c1	inactive	inactive	inactive	inactive	inactive	inactive	inactive	inactive	inactive	inactive	inactive	inactive	inactive	inactive	inactive	inactive	inactive	–	–	–
CC(=O)N[C@H]1[C@H]([C@H](O)[C@H](O)CO)OC(C(=O)O)=C[C@@H]1N=C(N)N	inactive	inactive	inactive	inactive	inactive	inactive	inactive	inactive	inactive	inactive	–	–	inactive	inactive	inactive	inactive	inactive	inactive	inactive	inactive
CC(=O)NC(=O)c1ccccc1O	inactive	inactive	inactive	inactive	inactive	inactive	inactive	inactive	inactive	inactive	inactive	inactive	inactive	inactive	inactive	inactive	inactive	–	–	inactive
CC(=O)N1C[C@H](O)C[C@H]1C(=O)O	inactive	inactive	inactive	inactive	inactive	inactive	inactive	inactive	inactive	inactive	inactive	inactive	inactive	inactive	inactive	inactive	–	inactive	inactive	inactive
CC(=O)O[C@@]12CO[C@@H]1C[C@H](O)[C@@]1(C)C(=O)[C@H](O)C3=C(C)[C@@H](OC(=O)[C@H](O)[C@@H](NC(=O)OC(C)(C)C)c4ccccc4)C[C@@](O)([C@@H](OC(=O)c4ccccc4)[C@H]21)C3(C)C	inactive	inactive	inactive	inactive	inactive	inactive	6.68 µM (active)	–	inactive	–	inactive	inactive	inactive	inactive	inactive	–	–	inactive	inactive	–
Cc1ccnc(NS(=O)(=O)c2ccc(N)cc2)n1	inactive	inactive	inactive	inactive	inactive	inactive	inactive	inactive	inactive	inactive	–	–	inactive	inactive	inactive	inactive	inactive	–	–	inactive
O=C(O)c1cn(C2CC2)c2cc(N3CCNCC3)c(F)cc2c1=O	inactive	inactive	inactive	inactive	inactive	inactive	inactive	inactive	inactive	inactive	inactive	–	inactive	inactive	inactive	inactive	inactive	–	–	–
CC1CCC(CO)CC1 (configuration not stated)	inactive	inactive	–	–	inactive	inactive	inactive	inactive	inactive	inactive	inactive	inactive	inactive	inactive	inactive	inactive	inactive	inactive	inactive	inactive
